PubChem BioAssay AID540276 (National Center for Advancing Translational Sciences (NCATS), 2011)
Hit rate of the full screen: of about 300,000 compounds, about 5,400 (1.8%) were called active. Entries that show only a call come without a potency. Roughly 28% stayed inconclusive and do not appear here. The call rests on the fitted dose curve; tested in HEK293 cells. For the sample, actives were picked, then their nearest neighbours and some compounds at random.

Experiment: qHTS for inhibitors of binding or entry into cells for Marburg Virus
Settings: Marburg virus pseudotyped entry inhibition, cell reporter; series mostly up to 37.8 µM
Potency means the concentration at half of the fitted maximal effect.

**Q.** With `COC(=O)Cc1nc2c(N)nc(N)nc2[nH]c1=O` as the molecule, how does the Potency read?
**A.** inactive

**Q.** With `CN(C)C(=O)c1ccc(NC(=O)c2ccccc2-c2ccccc2)cc1` as the molecule, how does the Potency read?
**A.** inactive

**Q.** Which Potency does the source give for `NC(=O)C1CCN(C(=O)c2cn(-c3ccccc3)nc2-c2cccnc2)CC1` here?
**A.** inactive

**Q.** For `COc1ccc(CCn2nnnc2C(c2ccccc2)N2CCN(C)CC2)cc1OC` (stereo not drawn), which Potency is on record?
**A.** inactive

**Q.** With `CC(C)CC1C(=O)N(Cc2cn(Cc3ccco3)nn2)CCS(=O)(=O)N1Cc1ccc(-c2ccc(Cl)c(Cl)c2)cc1` (stereo not drawn) as the molecule, how does the Potency read?
**A.** 25 µM (active)

**Q.** With `CCC(=O)Oc1cccc(C(=O)Nc2ccc(-c3nnc(-c4ccco4)o3)cc2)c1` as the molecule, how does the Potency read?
**A.** inactive

**Q.** Which Potency does the source give for `O=C1C2C3C=CC(C3)C2C(=O)N1c1ncc([N+](=O)[O-])s1` (stereo not drawn) here?
**A.** inactive

**Q.** Which Potency does the source give for `COc1cccc(NC(=O)C[C@H]2SC(=Nc3ccccc3)NC2=O)c1` here?
**A.** inactive

**Q.** Which Potency does the source give for `COc1ccc(-c2nn(-c3ccccc3)cc2/C=N/Nc2ccccn2)cc1OC` here?
**A.** 13 µM (active)

**Q.** With `COCCN1C(=O)N(c2ccc(Cl)cc2)C(=O)C1CC(=O)Nc1cc(OC)cc(OC)c1` (stereo not drawn) as the molecule, how does the Potency read?
**A.** inactive

**Q.** Which Potency does the source give for `O=C(c1ccc(Cl)cc1)N1N=C(c2ccccn2)CC1(O)C(F)(F)F` (stereo not drawn) here?
**A.** 7.94 µM (active)

**Q.** For `COc1cccc(NC(=O)C/C(C)=N/NC(=O)C2CCCCC2)c1`, which Potency is on record?
**A.** inactive

**Q.** For `COc1ccc(/C=C/C(=O)Nc2cccnc2)cc1OC`, which Potency is on record?
**A.** inactive

**Q.** For `Cc1cc(Cl)ccc1OCC(=O)N(Cc1ccc(N(C)C)cc1)C1CCS(=O)(=O)C1` (stereo not drawn), which Potency is on record?
**A.** inactive

**Q.** With `Cc1cccc(CN2CCC(n3nccc3NC(=O)c3ccccc3C)CC2)n1` as the molecule, how does the Potency read?
**A.** inactive

**Q.** With `Cc1ccc(NC(=O)c2ccccn2)cc1S(=O)(=O)N1CCOCC1` as the molecule, how does the Potency read?
**A.** inactive

**Q.** For `CC1CN(CCCOc2ccccc2-c2ccccc2)CC(C)O1` (stereo not drawn), which Potency is on record?
**A.** inactive

**Q.** Which Potency does the source give for `COc1ccc(C(=O)OCC(=O)N2CC(=O)Nc3ccccc32)cc1Br` here?
**A.** inactive

**Q.** Which Potency does the source give for `O=C(c1ccc2c(c1)N(Cc1ccc(Cl)cc1)C(=O)c1ccccc1S2(=O)=O)N1CCCCC1` here?
**A.** inactive

**Q.** With `CC1CC(C)CN(CC(=O)Nc2ccc(S(N)(=O)=O)cc2)C1` (stereo not drawn) as the molecule, how does the Potency read?
**A.** inactive

**Q.** With `O=C(Cc1cccc2ccccc12)Nc1ccc2oc(-c3ccccc3)nc2c1` as the molecule, how does the Potency read?
**A.** inactive

**Q.** Which Potency does the source give for `CC1CN/C(=C\C(=O)c2ccc(Br)cc2)C(=O)N1` (stereo not drawn) here?
**A.** 2.24 µM (active)

**Q.** Which Potency does the source give for `Cc1cccc(C)c1Nc1nnc(SCC(=O)Nc2sccc2C#N)s1` here?
**A.** inactive

**Q.** With `Cc1cccnc1CCNC(=O)C1CCC(=O)N(Cc2cccc(F)c2)C1` (stereo not drawn) as the molecule, how does the Potency read?
**A.** inactive

**Q.** Which Potency does the source give for `Cc1nn(-c2ccccc2)c2c1[C@@H](c1ccc(F)cc1F)C(C#N)=C(N)O2` here?
**A.** inactive

**Q.** For `COc1ccccc1CN1CCNC(=O)C1CC(=O)N(C)CC1CCOCC1` (stereo not drawn), which Potency is on record?
**A.** inactive

**Q.** For `CCOC(=O)C1(Cc2ccccc2C)CCCN(C(=O)CCc2c(C)noc2C)C1` (stereo not drawn), which Potency is on record?
**A.** inactive

**Q.** Which Potency does the source give for `CN(C(=O)CC1C(=O)NCCN1Cc1ccc2ccccc2c1)C1CCOCC1` (stereo not drawn) here?
**A.** inactive

**Q.** For `Cc1ccc(NS(=O)(=O)c2ccc(C)c(NC(=O)COc3ccc4ccccc4c3)c2)c(C)c1`, which Potency is on record?
**A.** 11.2 µM (active)

**Q.** With `O=C(/C=C/c1ccc(F)cc1)NCCNC(=O)/C=C/c1ccc(F)cc1` as the molecule, how does the Potency read?
**A.** inactive

**Q.** Which Potency does the source give for `Cc1noc(C)c1COC(=O)c1cc2ccccc2cc1O` here?
**A.** inactive

**Q.** With `Cc1c(CN2CCC(CO)(CCOc3ccccc3)CC2)[nH]c2ccc(Cl)cc12` as the molecule, how does the Potency read?
**A.** 2.82 µM (active)

**Q.** With `Cc1ccc(NC(=O)NC(C)c2c(-n3cccc3)sc(C)c2C)c(C)c1` (stereo not drawn) as the molecule, how does the Potency read?
**A.** 11.2 µM (active)

**Q.** For `CC(=O)Nc1ccc(S(=O)(=O)Nc2ccc(N3CCOCC3)c(F)c2)cc1`, which Potency is on record?
**A.** inactive

**Q.** For `COc1ccccc1CNC(=O)[C@@H]1CCCN1C(=O)[C@@H]1Cc2ccccc2CN1C(=O)OC(C)(C)C`, which Potency is on record?
**A.** inactive

**Q.** Which Potency does the source give for `Clc1ccc2c(c1)C1=C(C(c3ccncc3)O2)C(c2ccc(Br)cc2)n2ncnc2N1` (stereo not drawn) here?
**A.** 11.6 µM (active)

**Q.** For `Oc1cccc(CCc2ccccn2)c1`, which Potency is on record?
**A.** inactive

**Q.** Which Potency does the source give for `CCN1CCc2c(C#N)c(NCc3ccccc3)nc(NCCO)c2C1` here?
**A.** inactive

**Q.** For `COc1ccc(NC(=O)N2CCCC2C(=O)NCc2ccccc2Cl)cc1` (stereo not drawn), which Potency is on record?
**A.** inactive

**Q.** For `CCCCCOc1ccc(CSC2=NCCN2)cc1[N+](=O)[O-]`, which Potency is on record?
**A.** inactive

**Q.** For `COc1ccc(CN2CCN(C(=O)CCC(=O)Nc3nnc(C(C)C)s3)CC2)cc1F`, which Potency is on record?
**A.** inactive

**Q.** With `COCC(=O)Nc1ccc(Br)cc1` as the molecule, how does the Potency read?
**A.** inactive

**Q.** With `COC(=O)C(C)Sc1nc2c(c(=O)n(C)c(=O)n2C)n1Cc1cccc(C)c1` (stereo not drawn) as the molecule, how does the Potency read?
**A.** inactive

**Q.** For `COc1cccc2sc(NNC(=O)c3nc4ccccc4s3)nc12`, which Potency is on record?
**A.** inactive

**Q.** With `Cc1cc(Nc2ccc(N3CCOCC3)cc2)c2cccc(C)c2n1` as the molecule, how does the Potency read?
**A.** 0.794 µM (active)

**Q.** With `CCc1c(Nc2ccccc2Cl)nc(N)[nH]c1=O` as the molecule, how does the Potency read?
**A.** inactive

**Q.** With `NC(=O)Nc1cccc(C(F)(F)F)c1` as the molecule, how does the Potency read?
**A.** inactive

**Q.** Which Potency does the source give for `O=C(NCCc1cccc(F)c1)C1CCCN(c2nc3ccccc3s2)C1` (stereo not drawn) here?
**A.** inactive

**Q.** Which Potency does the source give for `CC(=O)c1c(OCC(=O)N(C)C2CCCCC2)ccc2c(C)cc(=O)oc12` here?
**A.** inactive

**Q.** Which Potency does the source give for `CCOC(=O)c1ccc(NC(=O)c2cccnc2)cc1` here?
**A.** inactive

**Q.** For `COc1ccc(C(=O)Nc2ccccc2C(=O)N2CCN(c3ccccc3)CC2)cc1`, which Potency is on record?
**A.** inactive

**Q.** For `CC1CCN(C(=O)CCc2nnc3ccc(NCc4ccco4)nn23)CC1`, which Potency is on record?
**A.** 3.16 µM (active)

**Q.** With `COc1ccccc1NS(=O)(=O)c1ccc(C(=O)N2CCN(c3ccccc3O)CC2)cc1` as the molecule, how does the Potency read?
**A.** inactive
